Measurements as given in PubChem BioAssay (NCATS).
Results filed as inconclusive are left out. Unmarked numbers belong to inactive results. Activity calls are given as the source filed them. Calls come from the whole dose curve; as a rule, active = well fitted cell-killing curve with a large enough effect; inconclusive = small, poorly fitted or top-dose-only effect; inactive = flat fitted curve, though single readings scatter.

Test: qHTS of pediatric cancer cell lines to identify multiple opportunities for drug repurposing: Primary screen for U-2 OS cells (AID 1347096); note: nearly all actives have a fitted effect of over 50% in size
Conditions: U-2 OS viability, CellTiter-Glo luminescence, 48 h; series mostly up to 46 µM; activity change, negative = cytotoxic: at the top concentration
Text: Drug repurposing or repositioning has been offered as a strategy for drug development in oncology programs. This approach has special potential for childhood cancers and other rare or orphan diseases, where the expected return on new drug development has been a disincentive to pharmaceuticals.
In this project we exploit the poly-pharmacology of drugs to discover new indications via phenotypic screening of a panel of 19 well-characterized cell lines derived from solid tumors seen in children and adolescents. The goal is to identify approved drugs with previously unrecognized anticancer properties that has the potential to reveal new mechanisms and biological processes involved in carcinogenesis or drug resistance. We employed a titration-based paradigm (quantitative high-throughput screening or qHTS), where all compounds were tested at multiple concentrations for their effect on cell viability. Concentration-response curves (CRCs) were derived directly from the primary screen, and both potency and efficacy values were used to identify compounds with robust bioactivity profiles. We screened the NIH Chemical Genomics Center (NCGC) Pharmaceutical Collection (NPC) and Mechanism Interrogation Plate (MIPE) small molecule collections of approved and investigational compounds against these cell lines; and measured metabolically active cells after 48 hours of compound treatment as a proxy for cell viability.
Assay Submitter: Nathalia J. Martinez, National Center for Advancing Translational Sciences, National Institutes of Health, Rockville, MD, USA; email: natalia.martinez@nih.gov
[1] Shen, M et al. Quantitative high-throughput phenotypic screening of pediatric cancer cell lines identifies multiple opportunities for drug repurposing. Oncotarget 2017 Dec 19;9(4):4758-4772. PMID 29435139.
The cells were obtained from University of North Carolina (UNC), Pediatric Preclinical Testing Program (PPT), and Coriell Institute (CI).
qHTS cell viability assay:
Cells were assayed in growth media at a density of 500-1,000 cells/well. Five microliters of cells were dispensed into 1,536-well, white, solid-bottom, TC-treated plates (Greiner Bio One) using a multidrop dispenser and incubated at 37 degrees C, 5% CO2, under a humidified atmosphere for 5 hours. Twenty-three nanoliters of compounds and controls (neutral control DMSO or positive control bortezomib at final concentration of 2.3 µM) were subsequently transferred by Kalypsys pintool. For primary screens, the MIPE collection was tested at 11-point dilutions (final concentrations range from 0.78 nM to 46 µM) and the NPC collection at 8-point dilutions (final concentrations range from 0.59 nM to 46 µM). Compounds tested in follow-up screens were assayed at 11-point dilutions. Cells were incubated for 48 hours, followed by addition of 3 µL of CellTiter-Glo (Promega). After a 15 min incubation at room temperature, samples were analyzed for luminescence intensity using a ViewLux High-throughput CCD imager equipped with clear filters.
Potency is the fitted concentration of half-maximal effect.

Going from `OC[C@H]1O[C@@H](n2cnc3c2NC=NC[C@@H]3O)C[C@H]1O` to `Nc1ncnc2c1ncn2[C@@H]1O[C@@H](CO)[C@H](O)[C@H]1O`, the “activity change, negative = cytotoxic” value rises from 2.71% to 5.4%.

First: COc1ccc2c3c1OC1C[C@@H](O)C=C[C@@]31CCN(C)C2 (stereo not given in full)
Second: COc1cccc(-c2cc(=O)c3ccccc3o2)c1N
The “activity change, negative = cytotoxic” value of the first is lower: 4.51% for the first, 26.8% for the second.

Going from `CCCCC1C(=O)N(c2ccccc2)N(c2ccccc2)C1=O` to `O=C(O)c1ccccc1C(=O)Nc1ccc(-c2ccccc2)cc1`, the “activity change, negative = cytotoxic” value rises from -4.49% to 18.3%.

Going from `O=c1cc(-c2cccc3c2Sc2ccccc2S3)oc(N2CCOCC2)c1` to `O=C(Nc1ccccc1-c1cn2c(CN3CCNCC3)csc2n1)c1cnc2ccccc2n1`, the “activity change, negative = cytotoxic” value rises from -9.59% to -3.3%.

First: COc1cc(Nc2ncc(F)c(Nc3ccc4c(n3)NC(=O)C(C)(C)O4)n2)cc(OC)c1OC
Second: COc1cc2c(cc1OC)CN(CCc1ccc(NC(=O)c3cc(OC)c(OC)cc3NC(=O)c3cnc4ccccc4c3)cc1)CC2
The “activity change, negative = cytotoxic” value of the first is higher: 5.89% for the first, -0.0284% for the second.

First: Nc1nc(F)nc2c1ncn2[C@@H]1O[C@H](COP(=O)(O)O)[C@@H](O)[C@H]1O
Second: O=c1c(-c2ccc(O)cc2)coc2cc(OC3O[C@H](CO)[C@H](O)[C@H](O)[C@H]3O)cc(O)c12 (stereo not given in full)
The “activity change, negative = cytotoxic” value of the first is higher: 25.4% for the first, -4.15% for the second.

Compared with `CNC(=O)c1ccc2cc(C3(O)CCn4cncc43)ccc2c1` (stereo not given), `CC(C(=O)O)c1ccc(-c2ccccc2)c(F)c1` (stereo not given) is lower in “activity change, negative = cytotoxic” value: 3.94% for the first, -11.1% for the second.

Going from `COc1ccc(C2CC(c3ccccc3)=NN2c2ccc(S(N)(=O)=O)cc2)cc1` (stereo not given) to `COc1ccc2cc(-c3nc(-c4ccc(S(C)=O)cc4)[nH]c3-c3ccncc3)ccc2c1` (stereo not given), the “activity change, negative = cytotoxic” value falls from -5.72% to -17.6%.

Going from `CC(C)(C(=O)NCC(F)(F)C(F)(F)F)C(=O)N[C@@H]1C(=O)Nc2ccccc2-c2ccccc21` to `Cc1c[nH]c(C=C2C(=O)Nc3ccccc32)c1CCC(=O)O`, the “activity change, negative = cytotoxic” value rises from -9.57% to 13.8%.

Compared with `CC=CC(=O)N(CC)c1ccccc1C`, `CCN(CC)CCNC(=O)c1ccc(N)cc1` is higher in “activity change, negative = cytotoxic” value: -3.73% for the first, 4.76% for the second.

Compared with `C[N+]1(C)[C@@H]2CC(OC(=O)[C@H](CO)c3ccccc3)C[C@H]1[C@H]1O[C@@H]12` (stereo not given in full), `COCCOC(=O)C1=C(C)NC2=C(C(=O)CC(c3ccccc3OC)C2)C1c1cccc(O)c1` (stereo not given) is lower in “activity change, negative = cytotoxic” value: 16.7% for the first, -19.9% for the second.

First: COc1ccc(Cc2ccc(NC(N)=O)cc2)cc1-c1cccc(Cl)c1
Second: NC(=O)[C@@H](CCC(F)(F)F)N(Cc1ccc(-c2ncon2)cc1F)S(=O)(=O)c1ccc(Cl)cc1
The “activity change, negative = cytotoxic” value of the first is lower: -8.98% for the first, -5.48% for the second.

First: c1ccc2c(-c3cnn4cc(-c5ccc(N6CCNCC6)cc5)cnc34)ccnc2c1
Second: COc1cc(N2CCC(N3CCN(C)CC3)CC2)ccc1Nc1ncc(Cl)c(Nc2ccccc2S(=O)(=O)C(C)C)n1
The “activity change, negative = cytotoxic” value of the first is higher: 15.4% for the first, 9.05% for the second.

Compared with `CC[C@]1(O)C[C@@H]2CN(CCc3c([nH]c4ccccc34)[C@@](C(=O)OC)(c3cc4c(cc3OC)N(C=O)[C@@H]3C45CCN4CC=C[C@](CC)([C@H]45)[C@@H](OC(C)=O)[C@]3(O)C(=O)OC)C2)C1` (stereo not given in full), `COc1cc(N2CCC(N3CCN(C)CC3)CC2)ccc1Nc1ncnc(Nc2ccccc2S(=O)(=O)C(C)C)n1` is higher in “activity change, negative = cytotoxic” value: -2.79% for the first, 16.4% for the second.

First: C[C@@H]1CCN(C(=O)CC#N)C[C@H]1N(C)c1ncnc2[nH]ccc12
Second: O=C(NCCN1CCOCC1)c1ccc(Cl)cc1
The “activity change, negative = cytotoxic” value of the first is lower: -4.08% for the first, 11.2% for the second.

Compared with `N[C@H](CSC(c1ccccc1)(c1ccccc1)c1ccccc1)C(=O)O`, `CC(C)(C)Cn1c(N)nc2ccc(-c3[nH]c(C(C)(C)C)nc3-c3ccc(F)cc3)nc21` is lower in “activity change, negative = cytotoxic” value: 19% for the first, -4.96% for the second.

First: CC[C@@]1(O)C[C@H](O[C@H]2C[C@H](N(C)C)[C@H](O[C@H]3C[C@H](O)[C@H](O[C@H]4CCC(=O)[C@H](C)O4)[C@H](C)O3)[C@H](C)O2)c2c(cc3c(c2O)C(=O)c2c(O)cccc2C3=O)[C@@H]1C(=O)OC
Second: CC(=O)OC1C(C)OC(Oc2c(-c3ccc(O)cc3)oc3cc(O)cc(O)c3c2=O)C(O)C1OC(C)=O (stereo not given)
The “activity change, negative = cytotoxic” value of the first is higher: 2.21% for the first, -6.25% for the second.

In the case of `NC[C@@H]1O[C@@H](O[C@H]2[C@@H](O)[C@H](O[C@@H]3[C@@H](O)[C@@H](N)C[C@H](N)[C@H]3O[C@H]3O[C@H](CN)[C@@H](O)[C@@H](O)[C@H]3N)O[C@H]2CO)[C@H](N)[C@@H](O)[C@@H]1O`, the “activity change, negative = cytotoxic” value is reported as 11.3%.

With `COc1ccc(-c2nc(N3CCOCC3)c3sc(CN(C)c4ncc(C(=O)NO)cn4)cc3n2)cn1` the Potency was 0.0118 µM (active).
For `O=C(O)Cc1cccc2ccccc12`, the Potency was “inactive”.
In the case of `O=C1c2ccccc2-[n+]2ccc3c([nH]c4ccccc43)c21`, the Potency is reported as 9.35 µM (active).
With `CO[C@@H](C(=O)N1Cc2[nH]nc(NC(=O)c3ccc(N4CCN(C)CC4)cc3)c2C1)c1ccccc1` the Potency was 18.7 µM (active).
In the case of `CN1C[C@H]2c3ccccc3Oc3ccc(Cl)cc3[C@@H]2C1`, the Potency is reported as “inactive”.
